Eight compounds from PubChem BioAssay (NCI) can be followed below.

Compounds without any hit were thinned out: in the full panel of roughly 83,000, 20% have a hit.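 Treatment: one concentration, 48 hours, 96-well format. Scoring: percent growth, with anything below 10 considered active.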 Unmarked numbers belong to inactive results. Active and inactive are the calls of the source.

Among the test systems are DU-145 prostate; K-562 leukemia; MALME-3M melanoma; MDA-MB-231 breast; RXF 393 renal; SF-268 CNS; SF-295 CNS; SF-539 CNS; UACC-257 melanoma; M14 melanoma; HCT-15 colon; HT29 colon; SNB-75 CNS; SNB-19 CNS; U251 CNS; PC-3 prostate; SK-MEL-5 melanoma; UACC-62 melanoma; LOX IMVI melanoma; SK-MEL-28 melanoma.
What all share (experiment): NCI-60 one-dose screen, 48 h (100 = growth as untreated, 0 = no growth, -100 = all killed)
Holding throughout (conditions): 10 µM unless noted

On to `O=C1NC(=O)/C(=C/c2c(-c3ccccc3)nc3sc(COc4ccccc4)nn23)S1`, for which the growth in the experiment on DU-145 prostate is 105%; in the experiment on K-562 leukemia it was 82.6%; with MALME-3M melanoma it was 102%; with MDA-MB-231 breast it was 73.3%; in the experiment with RXF 393 renal, 112%; in the experiment with SF-268 CNS, 106%. The growth with SF-295 CNS is 94.3%; in the experiment on SF-539 CNS it was 103%; in the experiment on UACC-257 melanoma, 104%; with M14 melanoma, 96.1%; in the experiment on HCT-15 colon it was 97.2%; with HT29 colon, 117%. Besides, the growth with SNB-75 CNS was 108%; in the experiment on SNB-19 CNS, 95.6%; in the experiment with U251 CNS, 96.7%; in the experiment on PC-3 prostate, 111%; in the experiment on SK-MEL-5 melanoma, 97.9%; in the experiment on UACC-62 melanoma, 90%. For the same compound, the growth was 57% with LOX IMVI melanoma and 110% in the experiment on SK-MEL-28 melanoma.

As for `COc1ccc(/C=C/C(c2cc(OC)c(OC)c(OC)c2)n2cncn2)cc1` (stereo not given), the growth is 61.2% in the experiment with DU-145 prostate; 17.7% in the experiment with K-562 leukemia; 61.3% with MALME-3M melanoma; 50.1% with MDA-MB-231 breast; 46.5% in the experiment with RXF 393 renal; 57.1% in the experiment with SF-268 CNS. The growth in the experiment with SF-295 CNS was 22.5%; in the experiment with SF-539 CNS it was 56.5%; with UACC-257 melanoma, 46.4%; in the experiment on M14 melanoma, 17.9%; with HCT-15 colon, 31.1%; in the experiment with HT29 colon, 4.96% (active). The growth is 51.3% with SNB-75 CNS; 49% with SNB-19 CNS; 31.8% with U251 CNS; 31.2% in the experiment with PC-3 prostate; 33% in the experiment on SK-MEL-5 melanoma; 33.8% in the experiment on UACC-62 melanoma. For the same compound, the growth in the experiment with LOX IMVI melanoma is 50%; in the experiment on SK-MEL-28 melanoma it was 62.6%.

As to `CC(C)N1C(=O)/C(=c2\sc3n(c2=O)C2C(NN=3)N(C)C(=O)N2C)c2ccccc21` (stereo not given), the growth with DU-145 prostate is 84.3%; with K-562 leukemia it was 27%; with MALME-3M melanoma, 53.2%; with MDA-MB-231 breast, 90.9%; with RXF 393 renal it was 57.3%; in the experiment on SF-268 CNS, 74.9%. Also, the growth is 50.1% with SF-295 CNS; 49.2% with SF-539 CNS; 50% in the experiment with UACC-257 melanoma; 44.9% in the experiment with M14 melanoma; 37.8% in the experiment on HCT-15 colon; 31.3% in the experiment on HT29 colon. Besides, the growth is 4.34% (active) in the experiment with SNB-75 CNS; 61.9% in the experiment with SNB-19 CNS; 48.2% in the experiment with U251 CNS; 55% in the experiment with PC-3 prostate; 48.8% in the experiment with SK-MEL-5 melanoma; 33.4% in the experiment on UACC-62 melanoma. Further, the results for the growth in the experiment on LOX IMVI melanoma and with SK-MEL-28 melanoma were 56.6% and 64%, respectively.

In the case of `CN1CCN(Cc2ccc(NC(=O)c3cncc(C#Cc4cnc(N)c5ccc(F)cc45)c3)cc2C(F)(F)F)CC1`, the growth in the experiment on DU-145 prostate is 4.11% (active); in the experiment on K-562 leukemia it was -63.7% (active); with MALME-3M melanoma, -17.2% (active); in the experiment with MDA-MB-231 breast, -58.2% (active); with RXF 393 renal, -3.82% (active); with SF-268 CNS, 29.6%. Further, the growth is 28.2% in the experiment on SF-295 CNS; -3.72% (active) in the experiment on SF-539 CNS; 47.5% in the experiment with UACC-257 melanoma; -0.651% (active) in the experiment on M14 melanoma; -86.1% (active) in the experiment on HCT-15 colon; -56.3% (active) in the experiment on HT29 colon. Also, the growth is -3.01% (active) in the experiment with SNB-75 CNS; 29.4% in the experiment with SNB-19 CNS; -92.4% (active) with U251 CNS; 18.6% in the experiment on PC-3 prostate; -21.8% (active) in the experiment on SK-MEL-5 melanoma; 20.6% in the experiment on UACC-62 melanoma. In addition, the growth in the experiment on LOX IMVI melanoma is -90.3% (active); with SK-MEL-28 melanoma it was 34.3%.

In the case of `O=C(CCCCCCN1CC(=O)N2[C@H](c3ccc(Cl)cc3)c3[nH]c4ccccc4c3C[C@@H]2C1=O)NO`, the growth was 72.2% in the experiment with DU-145 prostate; 25.2% in the experiment on K-562 leukemia; 23% in the experiment with MALME-3M melanoma; 68.9% in the experiment on MDA-MB-231 breast; 65.7% with RXF 393 renal; 85.1% in the experiment with SF-268 CNS. Further, the growth in the experiment with SF-295 CNS is 85.6%; in the experiment on SF-539 CNS, 57%; with UACC-257 melanoma, 36.4%; with M14 melanoma, 61.7%; in the experiment with HCT-15 colon it was 109%; in the experiment on HT29 colon, 67.5%. Moreover, the growth with SNB-75 CNS is 30.2%; with SNB-19 CNS it was 69.6%; with U251 CNS, 53%; in the experiment with PC-3 prostate it was 48.2%; in the experiment with SK-MEL-5 melanoma it was 43.8%; in the experiment on UACC-62 melanoma, 21%. Also, the growth in the experiment with LOX IMVI melanoma was 27.1%; with SK-MEL-28 melanoma it was 45.3%.

`CCCCCCCCCCCCCCCCCCOc1ccccc1CC(=O)NCC[N+]1(C)CCCCC1`: the growth in the experiment with DU-145 prostate is 68.7%; with K-562 leukemia it was 34.2%; in the experiment with MALME-3M melanoma it was 44.9%; in the experiment on MDA-MB-231 breast, 36.6%; with RXF 393 renal it was 18.4%; with SF-268 CNS, 34%. In addition, the growth in the experiment on SF-295 CNS is 90.2%; in the experiment on SF-539 CNS, 84%; in the experiment on UACC-257 melanoma, 88.3%; with M14 melanoma it was 68.3%; with HCT-15 colon it was 95.7%; in the experiment on HT29 colon, 12.8%. Moreover, the growth in the experiment on SNB-75 CNS is 61.4%; with SNB-19 CNS, 36.7%; in the experiment on U251 CNS, 16.3%; in the experiment on PC-3 prostate it was 8.74% (active); with SK-MEL-5 melanoma, 82.1%; in the experiment on UACC-62 melanoma, 44.6%. Also, the growth is 53.6% with LOX IMVI melanoma and 76.2% in the experiment on SK-MEL-28 melanoma.

For the compound `O=C(/C=C/c1ccccc1)c1ccc(Nc2nc(Nc3ccc(F)cc3)nc(Nc3ccc(Cl)cc3)n2)cc1`, the growth in the experiment on DU-145 prostate was 97.7%; in the experiment with K-562 leukemia it was 70.9%; in the experiment with MALME-3M melanoma it was 109%; in the experiment on MDA-MB-231 breast it was 81.5%; with RXF 393 renal, 134%; in the experiment on SF-268 CNS, 88.1%. The growth was 69.3% in the experiment with SF-295 CNS; 97.2% in the experiment on SF-539 CNS; 110% in the experiment on UACC-257 melanoma; 81.2% in the experiment on M14 melanoma; 86.7% in the experiment with HCT-15 colon; 83.5% in the experiment on HT29 colon. For the same compound, the growth in the experiment with SNB-75 CNS is 95%; in the experiment on SNB-19 CNS it was 101%; with U251 CNS it was 78.9%; with PC-3 prostate, 74.5%; with SK-MEL-5 melanoma, 79%; with UACC-62 melanoma, 100%. Moreover, the growth with LOX IMVI melanoma was 85.1%; with SK-MEL-28 melanoma, 90.9%.

Take `O=[N+]([O-])c1ccc(-c2cn3nc(-c4c[nH]c5ccccc45)sc3n2)cc1`: the growth in the experiment with DU-145 prostate is 110%; in the experiment on K-562 leukemia, 84.1%; in the experiment on MALME-3M melanoma, 89.5%; in the experiment with MDA-MB-231 breast, 94%; in the experiment on RXF 393 renal, 108%; with SF-268 CNS it was 108%. In addition, the growth in the experiment on SF-295 CNS was 102%; with SF-539 CNS, 105%; in the experiment on UACC-257 melanoma, 95.3%; with M14 melanoma it was 97%; in the experiment on HCT-15 colon, 86%; in the experiment with HT29 colon, 95.3%. Also, the growth was 96.4% in the experiment on SNB-75 CNS; 93.4% in the experiment with SNB-19 CNS; 96.9% with U251 CNS; 93.7% with PC-3 prostate; 91.2% in the experiment with SK-MEL-5 melanoma; 84.2% with UACC-62 melanoma. For the same compound, the results for the growth with LOX IMVI melanoma and in the experiment on SK-MEL-28 melanoma were 94.7% and 111%, respectively.
